# This is a sample that favours compounds with a hit; in the whole collection about 7.4% have one here.
# ELG1 genotox – induces genotoxicity in HEK293T cells with luciferase-tagged ELG1; HEK293T ELG1-luciferase reporter, luminescence, 16 h; Potency, µM (titrated, usually from 46 µM), inactives show at the highest dose activity change, positive = activation, usual class: activators; 1.3% of 330,000 active; AID 504466; also: % of control where 0% means no effect; nearly all actives have a fitted effect of over 60% in size
#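 After overnight (16 hr) compound treatment at 37 °C, ELG1-luciferase HEK293T cells were lysed with ONE-Glo; luminescence quantified 30 min later at room temperature.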
# SMN2 splice enh – SMN2 splice variant enhancement; HEK293 SMN2-luciferase splicing reporter, luminescence, 30-36 h; Potency, µM (top dose mostly 46.1 µM), for inactives: at the top dose activity change, positive = activation, most hits filed as activators; 2.8% of 210,000 active; AID 1458; also: % of control where 0% means no effect; nearly all actives have a fitted effect of over 55% in size
#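 HEK293 cells carry an SMN2 […]–luciferase reporter in which exon 7 inclusion puts luciferase in frame. Cells were plated 10-12 h before compound addition, then incubated 30-36 h at 37C. ONE-Glo luminescence was read; sodium butyrate at 4.5 mM final served as control.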
# FLuc modulator – counter-screen for miR-21 project: firefly luciferase inhibitors or activators | P08659 | 6.9% of 360,000 active | AID 588342 | purified FLuc, Km substrates, luminescence inhibition | Potency, µM (series often up to 57.5 µM), for inactives: top-dose activity change, negative = inhibition, hits mostly inhibitors;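 also: plate controls were vehicle for no effect and reference inhibitor for full effect; nearly all actives have a fitted effect of over 55% in size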
# Target sequence (P08659 whole entry, looked up): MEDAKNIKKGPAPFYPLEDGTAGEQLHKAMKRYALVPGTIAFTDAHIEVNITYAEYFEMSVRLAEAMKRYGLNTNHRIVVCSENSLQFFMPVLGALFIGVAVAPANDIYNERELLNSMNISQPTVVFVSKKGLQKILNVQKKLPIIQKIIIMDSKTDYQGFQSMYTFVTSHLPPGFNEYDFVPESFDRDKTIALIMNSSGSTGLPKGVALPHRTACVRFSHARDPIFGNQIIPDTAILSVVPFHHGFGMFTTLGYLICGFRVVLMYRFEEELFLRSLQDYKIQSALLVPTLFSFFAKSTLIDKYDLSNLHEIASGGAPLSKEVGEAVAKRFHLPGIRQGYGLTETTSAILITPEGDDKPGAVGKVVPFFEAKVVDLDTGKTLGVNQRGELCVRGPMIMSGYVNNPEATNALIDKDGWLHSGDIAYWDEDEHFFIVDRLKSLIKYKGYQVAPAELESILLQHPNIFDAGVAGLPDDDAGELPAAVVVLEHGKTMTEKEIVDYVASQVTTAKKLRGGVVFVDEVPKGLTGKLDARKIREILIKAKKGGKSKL
#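 Purified P. pyralis luciferase, 10 nM final, with Km-level 10 uM D-luciferin and 10 uM ATP in 50 mM Tris acetate pH 7.5, 10 mM Mg acetate, 0.01% Tween-20, 0.05% BSA; 6-point qHTS titration about 60 µM downward; luminescence read.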
# Rab9 prom act – activates the Rab9 promoter; Huh7 Rab9 promoter-luciferase reporter, luminescence, 24 h; Potency, µM (top dose mostly 9.22 µM), for inactives: at the highest dose activation, negative = inhibition, usual class: activators; 2.8% of 320,000 active; AID 485297; also: % of control where 0% means no effect; nearly all actives have a fitted effect of over 60% in size
#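 Cells were plated at 1500 per well in reduced-serum medium with 10% FBS and left 2 h. Compound in DMSO was then added for 24 h at 37 °C. Reporter signal was read by luminescence after 10 min with luciferase detection reagent.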
# NPC1 prom act – activators of NPC1 promoter; Potency, µM (highest dose often 9.22 µM), for the others: at the highest dose activation, usual class: activators; 2.4% of 320,000 active; Huh7 NPC1 promoter luciferase reporter, 24 h; also: % of control where 0% means no effect; nearly all actives have a fitted effect of over 60% in size
#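 Readout is luciferase luminescence, reflecting NPC1 promoter activation in stably transfected Huh7 cells after 24 h compound exposure at 37 °C in reduced-serum medium with 10% FBS.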
# * marks the source's active call; other numbers are inactive results; ? = inconclusive; / = not tested or not shown; [ ] = dose if it differs, or a comment. Calls follow the shape of the dose curve; as a rule, active = well fitted curve in the direction sought with a large enough effect; inconclusive = small, poorly fitted or top-dose-only effect, or another doubt; inactive = no such curve, though single readings can be large; an effect the other way counts as inactive or inconclusive. Potency is read from the fitted curve at half-maximal effect.
SMILES,ELG1 genotox,SMN2 splice enh,FLuc modulator,Rab9 prom act,NPC1 prom act
COc1ccc2oc(=N)c(C(=O)Nc3ccc(C)cc3)cc2c1,11%,/,?,?,23%
COc1cccc(/C=C2\SC(=O)N(CC(=O)NC3C=CS(=O)(=O)C3)C2=O)c1 (centres undefined),-7%,/,27µM*,6%,-4%
Cc1ccccc1C(=O)O/N=C(\N)c1cccc([N+](=O)[O-])c1,?,?,0.6µM*,4.5µM*,?
CC(C)(C)C(=O)[C@H](C(c1ccccc1)N1CCOCC1)N1CCOCC1 (some centres undefined),/,1%[9.22 µM],/,/,/
O=C1N(Cc2cccc(C(F)(F)F)c2)c2ccccc2S(=O)(=O)N1c1cccc(Cl)c1,/,/,1%,/,/
O=C(NNc1cc(Br)c(O)c(Br)c1)c1ccccc1,-4%,-22%,21µM*,-4%,4%
CCOc1ccc(OCc2ccc(C(=O)N3CCOCC3)cc2)cc1,5%,-10%,?,30%,29%
Cc1ccccc1Nc1c(-c2ccc(N3CCOCC3)cc2)nc2ccc(Br)cn12,/,-8%,3.4µM*,/,/
CN(C)CC#Cc1cncc(C(=O)NNC(=O)Nc2ccc(Cl)cc2)c1,0%,/,24µM*,2%,4%
CC(=O)Nc1cccc(C)c1,0%,-4%,1%,0%,-1%
CC(Sc1nnnn1-c1ccc(Cl)cc1)C(=O)NCC(=O)Nc1ccc(F)c(F)c1F (centres undefined),-5%,-16%,2%,1%,0%
O=C(Nc1ccon1)c1cc2c(s1)CCCCCC2,4.5µM*,13µM*,6µM*,3.5µM*,3.2µM*
COc1cccc(C(=O)NCC(C)(C)SCc2ccc(F)cc2)c1,-14%,/,0%,0%,12%
COc1cc(-c2nc(-c3ccc(NC(=O)c4ccc5c(c4)OCO5)cc3)no2)cc(OC)c1OC,13µM*,73%,?,-1%,2%
Cc1cc(C(=O)CSc2cccc[n+]2[O-])c(C)n1-c1ccc(Br)cc1,?,-42%,15µM*,24%,26%
O=C(Nc1cccc(-c2cc3ccccc3oc2=O)c1)c1ccc(Br)o1,-2%,25%,-16%,-3%,0%
Clc1ccc(-c2nnc(C3CCCCC3)o2)cc1,?,27%,?,30%,24%
COc1ccc(-n2nc(C(=O)NCC(=O)N3CCN(Cc4ccccc4)CC3)c3ccccc3c2=O)cc1OC,-5%,/,?,-2%,0%
Cc1ccc(/C=N/OC(=O)c2nn(C)cc2Cl)cc1,8%,-6%,1.3µM*,11%,-2%
Cc1coc2cc3oc(=O)c(CC(=O)NCc4ccccc4)c(C)c3cc12,/,0%,1%,/,/
Cc1cc(C)c(S(=O)(=O)Nc2cc(-c3cn4ccccc4n3)ccc2C)cc1C,/,6%,?,/,/
CCC(C)c1ccc(OCc2ccc(C(=O)OC)o2)cc1 (centres undefined),?,/,?,0.5µM*,0.63µM*
CCc1ccc(/C=C2/SC(=S)N(CCC(=O)Nc3ccc(C(=O)O)cc3)C2=O)cc1,-4%,/,0.85µM*,-6%,19%
COc1cccc(N2CC(C(=O)Nc3nnc(SCC(=O)NC4CCCC4)s3)CC2=O)c1 (centres undefined),6%,/,6%,1%,-2%
O=C(Nc1nc2ccc(F)cc2s1)C1CCCO1 (centres undefined),?,16µM*,6.7µM*,2.2µM*,1.1µM*
SMILES,ELG1 genotox,SMN2 splice enh,FLuc modulator,Rab9 prom act,NPC1 prom act
Cc1ccc(Nc2nc(N)nc(CSc3nc(C)cc(C)n3)n2)cc1,/,-4%,-14%,/,/
Cc1c(CC(=O)NCCC(=O)O)c(=O)oc2cc3occ(-c4ccccc4)c3cc12,1%,/,15µM*,7%,-2%
N#Cc1ccc(CN2CC[C@@]3(CCCN(C(=O)c4cnccn4)C3)C2)cc1,/,-9%,/,/,/
Cc1ccc(C(=O)Nc2nc(=O)n(C)s2)cc1,?,?,2.1µM*,2.8µM*,3.2µM*
Cc1cccc(OCC(=O)Nc2ccc3c(c2)OCO3)c1C,9%,0%,19µM*,7%,9%
O=C(c1cc(-c2ccccc2)nc2ccccc12)N1CCN(c2ccccc2O)CC1,-22%,/,11µM*,24%,11%
Cc1ccc(-n2nc3c(=O)n(CCCC(=O)NCC(C)c4ccccc4)nc(C)c3c2C)cc1 (centres undefined),-8%,/,?,-14%,-3%
O=C(NC12CC3CC(CC(C3)C1)C2)c1ccc(Br)o1,-12%,/,17µM*,-2%,-2%
O=C(Nc1nnc(-c2cccs2)s1)C1CC1,?,?,-4%,5µM*,30%
O=C(Nc1ccccc1)c1c(F)cccc1F,11%,-2%,-16%,-6%,18%
C/C(=N\Nc1ccc(S(N)(=O)=O)cc1[N+](=O)[O-])c1ccccc1O,4%,/,3%,-6%,0%
COC(=O)c1ccc(-c2ncc(-c3cccc4ccccc34)o2)cc1,4%,11µM*,?,1.8µM*,?
Nc1nonc1C(=O)NCCNCc1cccc(Cl)c1Cl,/,-8%,2%,/,/
CC(=O)Nc1ccc(NC(=O)c2c(C)nn(Cc3ccccc3)c2Cl)cc1,16%,/,-6%,-1%,-3%
O=c1c2c([N+](=O)[O-])cc([N+](=O)[O-])cc2sn1-c1ccc(Br)cc1,-1%,-4%,21µM*,-1%,-5%
